According to PubChem BioAssay (NCATS):
Records with an inconclusive call do not appear. A call without a number means that no potency is given here. The source made the active and inactive calls. Calls come from the whole dose curve; as a rule, active = well fitted inhibition curve with a large enough effect; inconclusive = small, poorly fitted or top-dose-only effect; inactive = flat fitted curve, though single readings scatter.

test system: astro; assay: Drug repurposing screens with cells derived from glioblastoma tumor samples (AID 1345199); conditions: viability, ATP luminescence, 48 h; series mostly up to 45.9 µM; note: nearly all actives have a fitted effect of over 40% in size
Procedure: CD133+ cells were isolated from GBM patient biopsies and cultured as neurospheres. Neurospheres from four patients were used to screen the NCATS pharmaceutical collection (NPC) library of approved drugs and bioactive compounds. […] The neurospheres were incubated with drugs for 48 hours in 1536-well format, then assayed with an ATP content cell viability assay. […] These hits were cherry picked to confirm activity in the four original GBM lines screened plus three other slower growing GMB lines (unable to yield enough cells for a full primary screen). Variable activities of the confirmed primary hits in the different GBM patient lines were observed. The patient line 206 responded to the greatest number of compounds and line 923 responded to the least amount of active compounds.
Potency is the fitted concentration of half-maximal effect.

Row | Compound | Potency
1 | C[C@H](N)[C@H](O)c1ccc(O)c(O)c1 | inactive
2 | CN(C)CCc1c[nH]c2ccccc12 | inactive
3 | COc1ccc(C(=O)N2CCCC2=O)cc1 | inactive
4 | CC[C@H]1C[C@H]2[C@@H]3CCC4=CC(=O)CC[C@@H]4[C@H]3CC[C@]2(C)[C@H]1O | inactive
5 | COc1ccc2[nH]cc(CCN(C(C)C)C(C)C)c2c1 | inactive
6 | COc1ccc(OC)c(CC(C)N)c1 (stereo not given) | inactive
7 | CC(C)C(Br)C(=O)NC(N)=O (stereo not given) | inactive
8 | CNC(C)Cc1ccc2c(c1)OCO2 (stereo not given) | inactive
9 | C[C@@H]1CN(C2CCC(C#N)(c3ccc(F)cc3)CC2)CC[C@]1(C(=O)O)c1ccccc1 (stereo not given in full) | inactive
10 | Oc1ccc([C@H]2CNCc3c2ccc(O)c3O)cc1O | inactive
11 | CCc1cc(OC)c(C[C@H](C)N)cc1OC | inactive
12 | C[C@@H]1CC[C@H]2[C@@H](C)C(=O)O[C@@H]3O[C@@]4(C)CC[C@@H]1[C@]32OO4 | inactive
13 | CCCN(CCC)CCc1c[nH]c2ccccc12 | inactive
14 | CN(C)C(=O)Oc1cc(OC(=O)N(C)C)cc(C(O)CNC(C)(C)C)c1 (stereo not given) | inactive
15 | O=C(NC(=O)c1c(F)cccc1F)Nc1cc(Cl)c(OC(F)(F)C(F)C(F)(F)F)cc1Cl (stereo not given) | inactive
16 | CCOC(=O)NC(O)C(Cl)(Cl)Cl (stereo not given) | inactive
17 | CCN(CC)Cc1nccn1-c1ccc([N+](=O)[O-])cc1C(=O)c1ccccc1Cl | inactive
18 | CN1C(=O)CN=C(c2ccccc2)c2cc(Cl)ccc21 | inactive
19 | CC(Cc1ccc2c(c1)OCO2)NO (stereo not given) | inactive
20 | NCc1cccnc1 | inactive

Row | Compound | Potency
21 | OC(c1ccccc1)(c1ccccc1)C1CCNCC1 | inactive
22 | O=C(O)c1nn(Cc2ccc(Cl)cc2Cl)c2ccccc12 | inactive
23 | CN(C)CCc1c[nH]c2ccc(O)cc12 | inactive
24 | CN1C(=O)[C@@H](NC(=O)c2cc3ccccc3[nH]2)N=C(c2ccccc2)c2ccccc21 | inactive
25 | OC(O)C(Cl)(Cl)Cl | inactive
26 | O=C(O)CCCCCCNC1c2ccccc2CCc2ccccc21 | inactive
27 | COc1cc(C[C@@H](C)N)c(OC)cc1Br | inactive
28 | CCC1(CC)C(=O)NC(=O)NC1=O | inactive
29 | CC(C)=C[C@@H]1[C@@H](C(=O)OCc2coc(Cc3ccccc3)c2)C1(C)C | inactive
30 | C[N+]1(CCC(C(N)=O)(c2ccccc2)c2ccccc2)CCCCC1 | inactive
31 | C[C@@H]1O[C@@H](O[C@@H]2C=C3CC[C@@H]4[C@H](CC[C@]5(C)[C@@H](c6ccc(=O)oc6)CC[C@]45O)[C@@]3(C)CC2)[C@H](O)[C@H](O)[C@H]1O | 0.0282 µM (active)
32 | O=C(O)Cc1ccccc1 | inactive
33 | CC(C)[N+](C)(CCC(C(N)=O)(c1ccccc1)c1ccccc1)C(C)C | inactive
34 | c1ccc2nc(N3CCNCC3)ccc2c1 | 12.6 µM (active)
35 | NC1(c2ccccc2)CCCCC1 | inactive
36 | CCC(=O)O[C@H]1CC[C@H]2[C@@H]3CCC4=CC(=O)CC[C@]4(C)[C@H]3CC[C@]12C | inactive
37 | COc1ccc2c3c1O[C@H]1[C@@H](O)C=C[C@H]4[C@@H](C2)N(C)CC[C@@]341 | inactive
38 | CN1CCc2cc(Cl)c(O)cc2[C@H]2c3ccccc3CC[C@@H]21 | inactive
39 | C[C@H](CN1CCOCC1)C(C(=O)N1CCCC1)(c1ccccc1)c1ccccc1 | inactive
40 | Nc1ccc(N)cc1 | inactive
